This is an account of results in PubChem BioAssay (NCATS).

Inconclusive results are not listed. A call without a number means that no potency is given here. Calls of active or inactive are those of the source. The call rests on the fitted dose curve; in most records, active means well fitted inhibition curve with a large enough effect; inconclusive means small, poorly fitted or top-dose-only effect; inactive means no such curve, though single readings can be large or run the other way.
Potency means the concentration at half of the fitted maximal effect.

The assay deals with Cytochrome P450 3A7 (Homo sapiens) (UniProt P24462). In words: Cytochrome P450 family 3 subfamily A member 7 (CYP3A7) small molecule antagonists: luciferase biochemical qHTS assay (AID 1963596). Further: nearly all actives have a fitted effect of over 40% in size. The settings on record: P450-Glo CYP3A7 enzyme luminescence, 1 h; series mostly up to 57.4 µM. Put shortly: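 In this luminescent screen, enzyme and proluciferin substrate meet test compound for 10 min before NADPH regeneration solution drives a 1 h room-temperature reaction; detection reagent halts turnover and luminescence is read 20 min later.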
Chain of Cytochrome P450 3A7 (Homo sapiens) (P24462 whole entry, looked up): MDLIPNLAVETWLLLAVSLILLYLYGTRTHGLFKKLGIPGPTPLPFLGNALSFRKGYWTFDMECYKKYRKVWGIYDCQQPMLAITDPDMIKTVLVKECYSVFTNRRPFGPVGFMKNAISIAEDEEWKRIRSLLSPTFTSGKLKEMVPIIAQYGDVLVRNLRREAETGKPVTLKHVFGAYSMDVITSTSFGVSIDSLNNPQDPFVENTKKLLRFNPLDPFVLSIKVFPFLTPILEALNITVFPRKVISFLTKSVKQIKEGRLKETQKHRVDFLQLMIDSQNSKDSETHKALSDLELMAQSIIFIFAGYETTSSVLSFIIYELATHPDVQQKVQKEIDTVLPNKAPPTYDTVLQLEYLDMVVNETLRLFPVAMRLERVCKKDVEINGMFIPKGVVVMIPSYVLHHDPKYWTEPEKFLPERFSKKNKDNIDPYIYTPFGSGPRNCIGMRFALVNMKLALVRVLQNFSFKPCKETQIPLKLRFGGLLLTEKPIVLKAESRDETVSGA
As for `CC(C)c1cccc2c(-c3ccccc3)cc(-c3ccc(-c4ccc(C(=O)O)cc4)[nH]3)nc12`, the Potency result was “inactive”.

Regarding `COC(=O)c1ccc2c(c1)nc(NC(=O)c1ccccc1)n2CCCc1ccccc1`, the Potency result is “inactive”.

In the case of `C[N+]1(CCCCC[N+]2(C)CCCC2)CCCC1`, the Potency result is “inactive”.

For `CCOC(=O)N1c2ccc(C(F)(F)F)cc2C(N(Cc2cc(C(F)(F)F)cc(C(F)(F)F)c2)C(=O)OC)CC1CC` (stereo not given), the Potency entry is “inactive”.

With `C[S+](=O)([O-])Nc1ccc(-c2ccc3nc(-c4cccc(OC(F)(F)F)c4)[nH]c3c2)cc1`, the Potency entry is “inactive”.

For `Cc1ccc(Nc2nc3nonc3nc2Nc2cccc(C(F)(F)F)c2)cc1Cl`, the Potency entry is “inactive”.

Take `O=C(O)C1CN(Cc2ccc(-c3nc4cc(Cc5ccccc5F)ccc4s3)c(F)c2)C1`: the activity change, negative = inhibition was -6.84% [at 11.5 µM] (inactive).

Regarding `CCOc1ccc(-c2nn3ncccc3c2-c2ccc(S(C)(=O)=O)cc2)cc1`, the Potency result was “inactive”.

For `Cc1nc(C)c(-c2ccc(C3CCC(CC(=O)O)CC3)cc2)nc1C(N)=O` (stereo not given), the Potency result was “inactive”.

As to `CCOC(=O)C(CCc1ccccc1)NC1CCCN2CCCC(C(=O)O)N2C1=O` (stereo not given), the Potency result is “inactive”.

Turning to `CC(=O)Nc1nc2c(Oc3cc(-c4ccc(C(F)(F)F)cc4)ncn3)cccc2s1`, the Potency is 26.8 µM (active).

Turning to `CCc1ccc(OCCn2c(C3CC(=O)N(Cc4ccc(F)cc4)C3)nc3ccccc32)cc1` (stereo not given), the Potency entry was “inactive”.

With `N=C(N)n1cccn1`, the Potency result was “inactive”.

Consider `CCOC(=O)c1csc(-n2nc(-c3ccc(F)c(F)c3)c(Cc3ccc(S(N)(=O)=O)cc3)c2N)n1`, for which the Potency entry was “inactive”.

For the molecule `C=C(C)Cn1c(SCC(=O)c2cccs2)nc2sc3c(c2c1=O)CCCC3`, the Potency entry was “inactive”.

Consider `COC(=O)c1ccc(C2C=C(c3ccc(Cl)cc3)Nc3nc4ccccc4n32)cc1` (stereo not given), for which the Potency result is “inactive”.

For the molecule `COc1cc2ncnc(Nc3cccc(I)c3)c2cc1OC`, the Potency result is “inactive”.

Turning to `CCc1ccc(CN(Cc2ccco2)C(=O)COc2ccccc2Cl)cc1`, the Potency result is “inactive”.

Regarding `O=C(Cn1c(=O)n(-c2ccc(Cl)cc2)c(=O)c2oc3ccccc3c21)Nc1ccccc1`, the Potency entry is “inactive”.

Consider `CC(=O)Oc1cc(C(F)(F)F)ccc1C(=O)O`, for which the Potency result was “inactive”.

As to `Cc1ccc(-c2nnc(Nc3ccccc3)c3ccccc23)cc1S(=O)(=O)NCc1nc2ccccc2[nH]1`, the Potency result is “inactive”.

`O=C(O)c1cc(C(F)(F)F)ccc1N1CC[C@H](OCc2ccccn2)C1`: the Potency result was “inactive”.

With `Cc1cc(OCc2nc(-c3ccccc3Cl)cs2)ccc1OCC(=O)O`, the Potency result is “inactive”.

Turning to `COc1ccc(NC(=O)CSc2nc(-c3cccs3)cc(C(F)(F)F)n2)cc1OC`, the Potency entry was “inactive”.

With `COc1ccc(C=CC(=O)O)cc1`, the Potency result was “inactive”.

As for `COC(=O)c1c(-c2ccc(Cl)cc2)noc1N1CCN(c2ccccc2OC)CC1`, the Potency entry is “inactive”.

Regarding `COc1ccc(NC(=O)c2ccc(C(=N)N(C)C)cc2)c(C(=O)Nc2ccc(Cl)cn2)c1`, the Potency result is “inactive”.

Consider `Cc1ccc(-c2nnc(Nc3ccc(Br)cc3)c3ccccc23)cc1S(=O)(=O)NCc1nc2ccccc2[nH]1`, for which the Potency entry is “inactive”.

Consider `CCCCCCCCCC(=O)O`, for which the Potency entry is “inactive”.

`NCc1c[nH]c(=S)n1C1CCc2c(F)cc(F)cc2C1` (stereo not given): the Potency is 15.1 µM (active).

On to `O=C1CC[C@H](C(=O)O)N1`, for which the Potency result was “inactive”.

In the case of `O=C(OCc1ccccc1)c1cccnc1`, the Potency entry was “inactive”.

As to `CCOc1ccc(S(=O)(=O)O)c2cccnc12`, the Potency entry was “inactive”.

For `CCCC(CCC)C(N)=O`, the Potency entry was “inactive”.

Regarding `OC[C@@H](O)C(O)[C@@H](O)CO` (stereo not given in full), the Potency entry is “inactive”.

With `Cc1cc(C(C)Nc2ccccc2C(=O)O)c2nc(N3CCOCC3)cc(=O)n2c1` (stereo not given), the Potency entry is “inactive”.

As for `COc1cc(Cc2cnc(N)nc2N)c(C(C)C)cc1OC`, the Potency entry is “inactive”.

In the case of `CCCCCCCCCCCCCCCCCC[N+](C)(C)CCC[Si](OC)(OC)OC`, the Potency entry was “inactive”.

For the molecule `O=C(O)c1ccc(Cc2c(-c3cccc(-c4ccccc4)c3)[nH]n(-c3nc(C(=O)O)cs3)c2=O)cc1`, the Potency result is “inactive”.

As to `C[C@@H](C(=O)O)c1ccc(-c2ccccc2)c(F)c1`, the Potency result was “inactive”.
